# uPA surface inh: qHTS for Inhibitors of Cell Surface uPA Generation; 0.31% of 330,000 active; Potency, µM (series often up to 38.3 µM), inactives show at the top dose activity change, negative = inhibition, usual class: inhibitors; cell surface uPA generation assay, qHTS; active = well fitted inhibition curve with a large enough effect; inconclusive = small, poorly fitted or top-dose-only effect; inactive = no such curve, though single readings can be large or run the other way; tested in mouse RAW 264.7 cells; also: potency is read from the fitted curve at half-maximal effect; % is scaled to controls: 0 for no effect and ±100 for the full control effect; nearly all actives have a fitted effect of over 55% in size
# TDP1 cell CPT: qHTS for Inhibitors of human tyrosyl-DNA phosphodiesterase 1 (TDP1): qHTS in cells in presence of CPT. chicken DT40 Tdp1-/-;hTDP1 cells + 20 nM CPT, ATP luminescence, 48 h. Potency, µM (doses to about 46.2 µM), inactives show at the highest dose activity change, negative = growth inhibition, hits mostly inhibitors. 12% of 420,000 active. AID 686979, 2013; also: potency is read from the fitted curve at half-maximal effect; % is scaled to controls: 0 for no effect and ±100 for the full control effect; nearly all actives have a fitted effect of over 55% in size
#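 Chicken DT40 Tdp1-/- cells complemented with human TDP1, 400 cells/well, exposed to compounds plus 20 nM camptothecin for at least 48 h at 37 C; viability read as ATP content by CellTiter-Glo luminescence.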
# TDP1 inh: qHTS Assay for Inhibitors of Tyrosyl-DNA Phosphodiesterase (TDP1) | Tyrosyl-DNA phosphodiesterase 1 (Homo sapiens), Q9NUW8 | recombinant TDP1, AlphaScreen DNA substrate cleavage | Potency, µM (highest dose often 130 µM), for inactives: at the top dose activity change, negative = inhibition, actives largely listed as inhibitors | 0.28% of 350,000 active; also: potency is read from the fitted curve at half-maximal effect; % is scaled to controls: 0 for no effect and ±100 for the full control effect; nearly all actives have a fitted effect of over 40% in size
# Target sequence (Q9NUW8 whole entry, looked up): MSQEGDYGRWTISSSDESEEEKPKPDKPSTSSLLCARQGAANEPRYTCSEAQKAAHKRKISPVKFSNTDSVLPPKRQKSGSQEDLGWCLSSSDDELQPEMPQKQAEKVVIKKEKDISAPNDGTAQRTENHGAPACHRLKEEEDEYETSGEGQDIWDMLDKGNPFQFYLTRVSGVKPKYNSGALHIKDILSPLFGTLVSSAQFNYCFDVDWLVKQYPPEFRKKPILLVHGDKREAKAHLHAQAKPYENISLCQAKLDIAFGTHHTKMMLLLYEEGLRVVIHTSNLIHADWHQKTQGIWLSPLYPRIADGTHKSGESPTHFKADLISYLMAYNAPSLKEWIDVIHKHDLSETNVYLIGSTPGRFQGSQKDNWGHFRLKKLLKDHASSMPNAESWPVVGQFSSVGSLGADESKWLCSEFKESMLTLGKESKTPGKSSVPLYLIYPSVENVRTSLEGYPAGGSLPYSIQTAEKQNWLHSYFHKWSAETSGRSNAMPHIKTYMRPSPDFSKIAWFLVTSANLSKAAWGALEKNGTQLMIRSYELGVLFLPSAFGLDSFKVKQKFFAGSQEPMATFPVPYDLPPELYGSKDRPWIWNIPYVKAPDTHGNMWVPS
#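 Steps: enzyme plus compound, 15 min RT; add biotin/phosphotyrosine-FITC oligonucleotide (15 nM final), react 5 min; add donor/acceptor beads (10 ug/ml final), 10 min; read AlphaScreen. Tdp1 at 1 nM final.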
# miR-21 act: qHTS Assay for Modulators of miRNAs and/orActivators of miR-21. HeLa miR-21 FLuc reporter, luciferase, 48 h. Potency, µM (top dose mostly 38.3 µM), without a hit: top-dose activity change, positive = activation, actives largely listed as activators. 340,000 tested, under 10 active;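 also: % of control where 0% means no effect; miR-21 action dims this reporter so a rising signal means less miR-21 action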
#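 Luminescence from a firefly luciferase reporter carrying a miR-21 binding site downstream, stably expressed under a CMV promoter in HeLa cells that make miR-21 endogenously, reports miRNA modulation after 48 h compound exposure up to approximately 40uM final.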
# TDP1 cell noCPT: qHTS for Inhibitors of human tyrosyl-DNA phosphodiesterase 1 (TDP1): qHTS in cells in absence of CPT. DT40 Tdp1-/- hTDP1 cells, no CPT, ATP luminescence, 48 h. Potency, µM (doses to about 46.2 µM), without a hit: at the top dose activity change, negative = growth inhibition, hits mostly inhibitors. 15% of 420,000 active; also: potency is read from the fitted curve at half-maximal effect; % is scaled to controls: 0 for no effect and ±100 for the full control effect; nearly all actives have a fitted effect of over 55% in size
#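 Readout: luminescence from CellTiter-Glo after 30 min in the dark at RT. Cells: DT40 Tdp1-/- with stable hTDP1, 400/well. Exposure: compounds alone, ≥48 hr, 37 °C.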
# Starred values were filed as active, the others as inactive; ? = inconclusive; · = no result shown; [ ] = remark or other dose. Only some compounds are listed: those with a hit (about 16% of all), similar ones and a draw of the others. Unless noted, calls follow the shape of the dose curve; as a rule, active = well fitted curve in the direction sought with a large enough effect; inconclusive = small, poorly fitted or top-dose-only effect, or another doubt; inactive = no such curve, though single readings can be large; an effect the other way counts as inactive or inconclusive.
SMILES,uPA surface inh,TDP1 cell CPT,TDP1 inh,miR-21 act,TDP1 cell noCPT
O=C(CCN1C(=O)/C(=C/c2ccccc2Cl)SC1=S)NC1CCCC1,-2.1%,8.2µM*,3.6%,0.2%,9.2µM*
c1cncc(N=c2scc(-c3cccc4ccccc34)n2CCCn2ccnc2)c1,2.0%,?,10.3%,5.7%,?
CC[C@@]1(O)C(=O)OCc2c1cc1n(c2=O)Cc2cc3c([N+](=O)[O-])cccc3nc2-1,·,0.0335µM*,·,·,0.211µM*
COc1ccc(C(CNC(=O)c2ccc(OCc3ccccc3)cc2)N2CCOCC2)cc1 (stereo not given),2.5%,?,2.7%,·,-18.0%
CSCCOC(=O)C1=C(C)NC(=O)NC1c1ccc2c(c1)OCO2 (stereo not given),-8.2%,-0.5%,·,-2.6%,21.5%
Cc1ccc(NC(=O)CCS(=O)(=O)c2cccc3nonc23)c(Cl)c1,0.5%,2.0%,8.9%,-7.7%,-19.5%
CCCCC(=O)N(C)c1c(CC)nc2c(OCC=C(C)C)cccn12,·,?,·,·,20.6µM*
COc1ccccc1CN(CC(=O)NCc1ccc2c(c1)OCO2)C(=O)c1csnn1,0.2%,-7.5%,-11.8%,-1.6%,-19.5%
COc1ccc(C=C2C=C(C(C)(C)C)C(=O)C(C(C)(C)C)=C2)cc1OC,2.4%,?,·,5.6%,7.31µM*
Cc1cccc(N=N/C(=C\O)C(=O)c2ccc(Br)cc2)c1,-9.1%,8.2µM*,5.9%,19.6%,?
CCC1=NN2C(=N)/C(=C\c3cccn3-c3c(C)cccc3C)C(=O)N=C2S1,-2.5%,?,5.0%,-6.8%,3.66µM*
CCCN1CCc2c(sc3nc(SC)n(-c4ccccc4)c(=O)c23)C1,0.0%,6.51µM*,·,17.4%,5.8µM*
COCCCNC(=O)/C(C#N)=C/c1ccc(F)cc1,-0.7%,9.4%,5.3%,-0.7%,-1.1%
Cc1cc(C)c(S(=O)(=O)Nc2ccc(-c3ccc(N4CCCCC4)nn3)cc2)cc1C,·,8.2µM*,7.7%,-3.2%,18.4µM*
CC1(C)C(=O)N(c2ccccc2Cl)C(=O)c2ccccc21,-0.6%,-6.8%,8.4%,-0.3%,?
COC(=O)[C@]12CCCCC=C1N(Cc1ccco1)C(=O)[C@H](CC(=O)N1CCSCC1)C2,·,-3.4%,·,·,-28.1%
COc1ccc(-c2nc(SCc3cc(=O)c4cc(C)ccc4[nH]3)n[nH]2)cc1,·,-2.4%,8.1%,8.7%,-17.5%
Cc1cc(N2CCCC2=O)cc(C)c1S(=O)(=O)NCCOc1ccc(C(C)(C)C)cc1,-11.2%,7.31µM*,2.8%[56.1 µM],24.2%,7.31µM*
Cc1ccc(C)c(NC(=S)NC2CC3CCCC(C2)N3CC(C)C)c1 (stereo not given),2.2%,-3.5%,-5.1%[56.1 µM],1.3%,-17.2%
COc1cc(CN(C(=O)Nc2cccc(Cl)c2)c2ccccn2)cc(OC)c1OC,·,?,3.6%,-7.7%,?
CCN(CC)S(=O)(=O)c1cccc(NC(=O)CN(C)C2CCCCC2)c1,-2.4%,?,1.2%,-1.7%,14.6µM*
CNC(=S)N/N=C/c1cn(CCOc2cccc(OC)c2)c2ccccc12,-9.5%,8.2µM*,8.1%,1.8%,13µM*
O=C(c1ccc(F)c(F)c1)N1CCOc2ccc(CN3CCN(Cc4ccccn4)CC3)cc2C1,·,24.6%[9.04 µM],·,·,-14.3%
CN1CCN(CCc2ccc(Cl)c(Cl)c2)CC1,·,?,7.3%,·,29.9µM*
COc1cccc(C(=O)N2CCN(C(=O)COc3ccc4ccccc4c3)CC2)c1,-9.4%,-62.5%,·,-5.0%,?
SMILES,uPA surface inh,TDP1 cell CPT,TDP1 inh,miR-21 act,TDP1 cell noCPT
Cc1ccc(Nc2c3c(nc4nncn24)CCC3)cc1C,·,?,2.3%,-5.6%,16.4µM*
COc1ccc(/C=C2\SC(N3CCCCC3)=NC2=O)cc1,-22.3%,11.6µM*,·,-11.8%,?
Cc1cc2nc3ccc(=[N+](C)C)cc-3sc2cc1N,?,1.16µM*,?,?,0.411µM*
O=C(Nc1nnc(-c2ccco2)o1)c1ccc(S(=O)(=O)N2CCCCC2)cc1,·,20.6µM*,·,·,13µM*
O=C(Nc1nc2c(s1)COc1ccccc1-2)c1cccs1,-19.9%,11.6µM*,7.8%,8.9%,23.1µM*
CCN1CCN(c2nc3ccccc3nc2C(C#N)C(=O)OC2CCCCC2)CC1 (stereo not given),-8.7%,23.1µM*,3.8%,-2.8%,23.1µM*
Cc1ccc(CCNC(=O)CCS(=O)(=O)c2ccc3c(c2)oc(=O)n3C)cc1,1.7%,2.2%,0.2%,-1.0%,9.3%
Cn1c(NC(=S)Nc2ccccc2)nc2ccccc21,-11.0%,1.64µM*,6.9%,-21.6%,1.64µM*
COc1ccc(NC(=O)CN2c3cccc4cccc(c34)S2(=O)=O)cc1OC,·,?,·,·,7.31µM*
Cc1cc(C)n(-c2nc(Nc3ccccc3)nc(-n3nc(C)cc3C)n2)n1,-4.7%,5.4%,44.7µM*,-0.1%,1.9%
COc1cccc(C(=O)Nc2cc(C)nn2-c2ccccc2)c1OC,-1.3%,?,·,12.1%,23.1µM*
COc1ccc(N(C)S(=O)(=O)c2cccc(C(=O)Nc3nnc(C)s3)c2)cc1,-19.4%,-26.8%,1.6%,·,?
COc1ccc(-n2c(CC3C(=O)Nc4ccc(C)cc43)nc3ccccc3c2=O)cc1 (stereo not given),·,?,4.7%,9.8%,?
COc1ccc(C2CC(=O)Nc3c2c(C)nn3-c2nncc(-c3ccccc3)n2)c(OC)c1OC (stereo not given),·,-14.0%,5.7%,-0.3%,?
CC(C)c1ccc(NC(=O)COc2ccc(F)cc2C(=O)c2cnn(-c3ccccc3)c2)cc1,-3.1%,?,-3.2%,-69.9%,13µM*
Cc1nc(N2CCN(c3ccccn3)CC2)c2c(C)c(C(=O)Nc3ccc(F)cc3F)sc2n1,1.4%,16.4µM*,3.7%,2.1%,13µM*
COc1ccc([C@@H]2[C@@H]3C(=O)N(C(C)(C)C)C(=O)[C@@H]3[C@]3(Cc4ccccc4)C(=O)N(c4cccc(Cl)c4)C(=O)N23)cc1,1.6%,-19.5%,·,·,?
